Rows were chosen to be rich in hits. Some 2.7% of all compounds tested hit in one or more screens of this group.
14-3-3 Bad inh = disrupts binding of bovine 14-3-3 zeta to phospho-Bad peptide | P63103 | TR-FRET 14-3-3zeta/Dy647-pBad peptide displacement, 1 h | inhibition, % at 21.7 µM | 220,000 tested, 0.71% active;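 active = inhibition above about 70%, limit read from the data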
eIF4E-4G inh = blocks eIF4E binding to eIF4G. AID 782. 220,000 tested, 0.37% active. TR-FRET eIF4E-eIF4GI(517-606) binding, 2 h. inhibition, % at 21.7 µM;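 active = inhibition above about 30%, limit read from the data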
Pf gametocyte = kills late stage P. falciparum gametocytes; 150,000 tested, 0.065% active; P. falciparum stage V gametocytes, ATP luminescence, 24 h; inhibition, % at 10.9 µM;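 active = inhibition above the mean plus 3 SD of compounds within the control limits, set per campaign, cut at about 38% in these data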
Mcl1-Noxa inh = Mcl-1/Noxa interaction inhibition. TR-FRET Mcl-1/Noxa peptide binding, 2 h. inhibition, % at 21.7 µM. 220,000 tested, 1.5% active;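 active = compounds that cut the protein-peptide binding signal by more than 50% relative to plate controls in a single-dose test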;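 also: His-tagged Mcl-1 with rhodamine Noxa BH3 peptide and terbium anti-His antibody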
Mcl1-Bid inh = disrupts binding of human Mcl-1 to Bid peptide. Q07820. TR-FRET Mcl-1/Bid-Dy647 peptide binding, 1536-well. inhibition, % at 21.7 µM. 220,000 tested, 0.97% active;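 active = compounds that cut the binding signal by more than half at the single screening dose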;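 also: His-tagged Mcl-1 with europium anti-His antibody binding Bid BH3 peptide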
Bim-Mcl-1 = disrupts Bim peptide binding to human Mcl-1. inhibition, % at 10 µM. Bead-based flow cytometry, Bim peptide-Mcl-1 binding. AID 1009. 190,000 tested, 0.1% active. Q07820; in the data active = inhibition above about 40%
Hits are given with their value; – = inactive; · = no result given; [ ] = remark or other dose.

SMILES	14-3-3 Bad inh	eIF4E-4G inh	Pf gametocyte	Mcl1-Noxa inh	Mcl1-Bid inh	Bim-Mcl-1
Cc1ccc(-c2cc(-c3ccc(Cl)cc3)c(C#N)c(N)n2)o1	–	72[fluorescence artefact?]	–	72	–	–
CN1C(=O)NC(c2cccc(O)c2)C(C(=O)c2cccs2)C1(O)C(F)(F)F (configuration not stated)	–	–	·	–	–	–
CC1CCCCC1NCC(=O)NCc1ccc(F)cc1 (configuration not stated)	–	–	–	–	58	–
CCc1ccc(C(N)=S)cc1	–	–	–	–	–	–
O=C(NCc1ccco1)/C(=C/c1cccnc1)NC(=O)c1ccco1	–	–	·	–	–	–
COC(=O)C1CCN(S(=O)(=O)c2ccc(OC)cc2)CC1	–	–	–	–	–	–
O=C(COC(=O)c1c(F)cccc1F)Nc1ccc2[nH]c(=O)[nH]c2c1	–	–	–	72	–	–
Cc1cc(O)c(/C=N/OCc2ccc(Cl)cc2Cl)c(=O)o1	–	75.6	–	–	–	–
CN1c2ccsc2C(O)=C(C(=S)Nc2ccc(F)c(Cl)c2)S1(=O)=O	–	–	·	–	54	–
CCOC(=O)C1CCN(Cc2ccccc2C(F)(F)F)CC1	–	–	–	–	–	–
CN1CCN(C2=C(Cl)C(=O)N(C3CCCCC3)C2=O)CC1	–	–	–	–	–	–
Cc1ccc2cc(C)c3nnc(SCc4ccc(C(=O)O)cc4)n3c2c1C	–	97	–	–	–	·
O=C(O)CSc1ncnc2sc3c(c12)CCCC3	–	–	·	–	–	–
CCC(=O)OC1(C#CCOc2ccc(OC)cc2)CCN(C)CC1	–	–	·	–	53	–
CC(NC(=O)CCc1nnc(CCCc2ccccc2)o1)c1ccccc1 (configuration not stated)	–	–	50.0	–	–	–
COc1cccc(CNCc2ccccc2Br)c1OC	·	·	–	·	·	·
CCN(CC)c1ccc(NC(=O)c2cncc(Br)c2)cc1	–	–	–	58	–	–
N=c1c(C(=O)NCc2ccc(F)cc2)cc2c(=O)n3ccccc3nc2n1Cc1cccnc1	–	–	·	75	–	–
CC1CCN(CCCn2c(=S)[nH]c3c(sc4ccccc43)c2=O)CC1	–	–	–	59	–	–
Nc1ncnc2oc(-c3ccco3)c(-c3ccco3)c12	–	–	·	82	–	–
COc1ccc(-c2csc(/C(C#N)=C\c3ccc(OC)c([N+](=O)[O-])c3)n2)cc1	–	–	–	–	–	–
COC(=O)c1ccc(COC(=O)CCS(=O)(=O)c2ccc(C)cc2)cc1	–	–	–	–	–	–
Cc1c(NC(=O)c2cc(C(C)C)on2)c(=O)n(-c2ccccc2)n1C	–	–	·	–	–	–
COc1ccccc1NC(=O)CSCC(N)=O	–	–	–	–	–	–
O=C1N=C(N2CCOCC2)S/C1=C\c1ccncc1	–	–	–	–	–	·
SMILES	14-3-3 Bad inh	eIF4E-4G inh	Pf gametocyte	Mcl1-Noxa inh	Mcl1-Bid inh	Bim-Mcl-1
Cc1cc(C)c2cc3c(N)c(C(=O)Nc4c(C)[nH]c(=O)[nH]c4=O)sc3nc2c1	–	–	–	54.4	–	–
CN(C)S(=O)(=O)N1CCN(c2cccc(Cl)c2)CC1	–	–	–	55	–	–
O=C(COc1ccccc1[N+](=O)[O-])Nc1ccc2c(c1)OCO2	–	–	–	–	–	–
CCN1CCN(S(=O)(=O)c2cc(C(=O)O)ccc2Cl)CC1	–	–	–	–	–	·
CCCC(=O)OCC(=O)Nc1ccc2[nH]c(=O)[nH]c2c1	–	–	–	–	–	–
CCOC(=O)C1CCN(c2nc(N)c3c(N)nc(SCC(=O)O)cc3c2C#N)CC1	–	–	–	77	–	·
O=[N+]([O-])c1c(Nc2ccccn2)cc(Cl)c2nonc12	–	–	–	57	–	·
CCOc1cccc2cc(-c3cn4cc(C)ccc4n3)c(=O)oc12	–	–	·	–	80	–
COc1ccc(-c2ccc(C#N)c(SCC(=O)Nc3sc4c(c3C#N)CCC4)n2)cc1OC	92[fluorescence artefact?]	–	·	–	73	–
CCN(CC)S(=O)(=O)c1ccc(C(=O)OCCN2C(=O)c3cccc4c(N5CCOCC5)ccc(c34)C2=O)cc1	–	–	·	–	–	–
Cc1cccc(NC(=O)c2ccc3c(c2)CCN3S(C)(=O)=O)c1	·	·	–	·	·	·
O=C(/C=C/c1ccccc1)c1ccc(NC2=NCCCS2)cc1	–	–	–	84.0	–	–
Cc1ccc(-n2c(SCC(=O)NCc3ccco3)nc3sc4c(c3c2=O)CC(C)(C)SC4)cc1	–	–	–	–	89	–
Cc1cccc(/C=C/C(=O)c2ccc(NC3=NCCCS3)cc2)c1	–	–	–	87.9	–	–
OC1CCCN(Cc2ccc3ccc4cccc5ccc2c3c45)C1 (configuration not stated)	–	–	·	–	–	–
Fc1cccc(CN2CCCCCCC2)c1	78	–	–	–	–	–
COc1ccccc1C(CC(=O)Nc1ccc(C)c(C)c1)c1ccc(OC(C)C)cc1 (configuration not stated)	–	–	–	55	–	–
COc1ccc(/C=C2\SC(=S)NC2=O)cc1OS(=O)(=O)c1ccc(NC(C)=O)cc1	–	–	–	–	–	–
CSc1nc2ccc(NC(=O)C3CC(=O)N(Cc4ccccc4)C3)cc2s1 (configuration not stated)	–	–	·	–	–	–
Nc1c(S(=O)(=O)c2ccccc2)c2nc3ccccc3nc2n1/N=C/c1ccco1	–	–	–	73	–	–
CC(C)Cn1ccc(=O)n(CC(C)C)c1=O	–	–	·	–	55	–
Nn1c(COc2ccc(Cl)cc2)nc2ccccc2c1=O	–	–	–	–	–	–
CN(C)S(=O)(=O)c1cccc(NC(=S)N/N=C/c2ccc(O)c(O)c2O)c1	–	42.4	–	107.7	–	·
O=C(Nc1ccccc1C(F)(F)F)c1cc(S(=O)(=O)N2CCOCC2)ccc1F	–	–	–	–	–	–
CCCN1CCC(N2CCCC(C(=O)O)C2)CC1 (configuration not stated)	–	–	–	–	–	–
Clc1ccc(-c2csc(N/N=C/c3cccnc3)n2)c(Cl)c1	–	–	–	58	–	–
O=C(O)CCN1C(=O)/C(=C/c2cn(-c3ccccc3)nc2-c2cccs2)SC1=S	75.6	30.4	·	88.0	83.6	–
CC(C)n1c(Nn2cnnc2)nc2ccccc21	–	–	·	103	–	–
COC(=O)C(=O)/C=C(\O)c1ccc(C)cc1	–	–	·	57	–	–
